U2OS ROS induce: cancer cell ROS induction; U2OS ROS induction, H2DCF-DA fluorescence; 2% of 46,000 active; ROS induction (% of piperlongumine), % at 10 µM; in the data active = ROS induction above about 79%, passing the limit was not always enough
YB-1 expression: YB-1 expression inhibition; delta delta Cp (YB-1 minus CDIP) (test concentration not listed); U2OS, qRT-PCR YB-1 vs CDIP delta delta Cp, 16 h; active compounds read high; zero = DMSO, each unit about twofold; 0.37% of 30,000 active;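 active = delta delta Cp rounded down to an integer at or above 3, about 3 SD of DMSO wells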;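 note: higher means less YB-1 transcript or more CDIP transcript relative to DMSO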
NOMO-1 viab: STK33 inhibitor candidate reducing NOMO-1 cell viability; 7.5% of 37,000 active; inhibition, % (test concentration not listed); NOMO-1 AML viability, CellTiter-Glo luminescence, 72 h; in the data active = inhibition above about 80%
PD-1 reverse act: activators reversing PD-1 mediated T-cell inhibition. primary human CD4 T cells, PD-L1 beads, CellTiter-Glo 96 h. activation, % (no concentration beside the values). 29,000 tested, under 10 active; call rule not given here
Numbers stand for hits. Shown is part of a subset that was picked to be rich in hits.

Results for COc1cc2c(cc1OC)CN(C(=O)[C@H]1[C@@H]3C(=O)O[C@@H](c4ccccc4)[C@@H](c4ccccc4)N3[C@@H](c3ccc(OCCO)cc3)[C@]13C(=O)Nc1ccc(C#CC4(O)CCCCCC4)cc13)CC2 ?
U2OS ROS induce: inactive; YB-1 expression: inactive

What do the screens show for `CC(C)c1cc(C(=O)N2CCOCC2)c(NC(=O)c2cc(-c3cccnc3)nc3ccc(Br)cc23)s1`?
NOMO-1 viab: inactive

How did CN1C(=O)C(O)(CC(=O)c2ccco2)c2cc(Cl)ccc21 (configuration not stated) do in these assays?
U2OS ROS induce: inactive; NOMO-1 viab: 133.0; PD-1 reverse act: inactive

What do the screens show for `Cc1cc(C)cc(OCC(=O)Nc2cc(-c3nc4ccc(C)cc4o3)ccc2C)c1`?
U2OS ROS induce: inactive; NOMO-1 viab: 105; PD-1 reverse act: inactive

How did O=C1C(=O)N(CCCn2ccnc2)C(c2ccccc2)C1C(=O)c1ccco1 (configuration not stated) do in these assays?
U2OS ROS induce: inactive; NOMO-1 viab: inactive; PD-1 reverse act: inactive

How did O=C(CSc1nnnn1-c1cccc2ccccc12)c1ccc(O)c(O)c1 do in these assays?
NOMO-1 viab: inactive

What do the screens show for `C[C@H]1CN([C@@H](C)CO)C(=O)c2cccc(NC(=O)Nc3cccc4ccccc34)c2O[C@@H]1CN(C)C(=O)Nc1ccc(F)cc1`?
U2OS ROS induce: inactive; YB-1 expression: inactive; NOMO-1 viab: inactive; PD-1 reverse act: inactive

What do the screens show for `CC[C@]12CCCN3CCc4c(n(c5ccccc45)C(=O)C1)[C@@H]32`?
U2OS ROS induce: inactive; YB-1 expression: inactive; NOMO-1 viab: 112.4; PD-1 reverse act: inactive

How did Cn1c(CCCO)nc2ccccc21 do in these assays?
U2OS ROS induce: inactive

What do the screens show for `CC1N=C(SCC#N)N2C(C)N=C(SCC#N)N12` (configuration not stated)?
U2OS ROS induce: inactive; YB-1 expression: inactive; NOMO-1 viab: inactive; PD-1 reverse act: inactive

What do the screens show for `C[C@H]1CN([C@@H](C)CO)C(=O)c2cc(NS(=O)(=O)c3ccccc3)ccc2O[C@H]1CN(C)Cc1ccc(C(=O)Nc2ccccc2N)cc1`?
U2OS ROS induce: inactive; YB-1 expression: inactive; NOMO-1 viab: inconclusive; PD-1 reverse act: inactive

Results for CC12CCC(CC(=O)c3ccccc3)(CC1)CC2 ?
U2OS ROS induce: inactive; YB-1 expression: inactive; NOMO-1 viab: inactive; PD-1 reverse act: inactive

What do the screens show for `CCCc1c(C#N)c(N)nc(SCCCN2CCN(c3cccc(Cl)c3)CC2)c1C#N`?
U2OS ROS induce: 126

Results for COCC(=O)Nc1cc(Sc2ccccc2)ccc1N=C(NC(C)=O)NC(C)=O ?
U2OS ROS induce: inactive; YB-1 expression: inactive; NOMO-1 viab: inactive; PD-1 reverse act: inactive

How did COc1ccc(NC(=O)CCCSc2nc(N)c3c(C)c(C)sc3n2)cc1 do in these assays?
NOMO-1 viab: inactive

Results for Cc1noc(C)c1S(=O)(=O)Nc1ccc2c(c1)CC(=O)N([C@H](C)CO)C[C@H](C)[C@H](CN(C)Cc1ccc(C(=O)Nc3ccccc3N)cc1)O2 ?
U2OS ROS induce: inactive; YB-1 expression: inactive; NOMO-1 viab: 141.9; PD-1 reverse act: inactive

How did CCOC(=O)C1(NC(=S)N2CCOCC2)Sc2cc(C)ccc2NC1=O (configuration not stated) do in these assays?
U2OS ROS induce: inactive

What do the screens show for `C[C@H]1CN([C@@H](C)CO)C(=O)c2cccc(NC(=O)CCCCCC(=O)Nc3ccccc3N)c2O[C@H]1CN(C)Cc1ccc(C(F)(F)F)cc1`?
U2OS ROS induce: inactive; YB-1 expression: inactive; NOMO-1 viab: 100; PD-1 reverse act: inactive

Results for Cc1ccc(S(=O)(=O)N(C)C[C@@H]2Oc3c(NC(=O)Nc4ccc(F)cc4)cccc3C(=O)N([C@H](C)CO)C[C@@H]2C)cc1 ?
U2OS ROS induce: inactive; YB-1 expression: inactive; NOMO-1 viab: 82

Results for O=C(O)c1ccc(CNC(=O)c2ccc(NC(=O)c3ccco3)cc2)cc1 ?
U2OS ROS induce: 99; NOMO-1 viab: inactive; PD-1 reverse act: inactive

What do the screens show for `C[C@H](CO)N1C[C@H](C)[C@H](CN(C)Cc2ccc(C(=O)Nc3ccccc3N)cc2)Oc2ccc(NC(=O)Cn3cnnn3)cc2CC1=O`?
U2OS ROS induce: inactive; YB-1 expression: inactive; NOMO-1 viab: 97; PD-1 reverse act: inactive

How did CCn1c(=O)c2c3c(sc2n2c(SCC(=O)Nc4ccc(Cl)cc4)nnc12)CCCC3 do in these assays?
NOMO-1 viab: inactive

What do the screens show for `C[C@H]1CN([C@@H](C)CO)C(=O)Cc2cc(NC(=O)c3ccncc3)ccc2O[C@H]1CN(C)Cc1ccc(-c2ccccc2)cc1`?
U2OS ROS induce: inactive; YB-1 expression: inactive; NOMO-1 viab: 89

How did COc1ccc(S(=O)(=O)Nc2ccc3c(c2)C(=O)N([C@H](C)CO)C[C@H](C)[C@H](CN(C)S(=O)(=O)c2ccc(Cl)cc2)OCCCC[C@@H](C)O3)cc1 do in these assays?
U2OS ROS induce: 91.5; YB-1 expression: inactive; NOMO-1 viab: 107.2; PD-1 reverse act: inactive

Results for C[C@H]1CN([C@@H](C)CO)C(=O)Cc2cc(NC(=O)Nc3ccccc3)ccc2O[C@H]1CN(C)Cc1ccc(-c2ccccc2)cc1 ?
U2OS ROS induce: inactive; YB-1 expression: inactive; NOMO-1 viab: inactive; PD-1 reverse act: inactive

How did CC12CC3(C)CC(C)(C1)CC(CN=Cc1ccc(O)cc1)(C2)C3 do in these assays?
U2OS ROS induce: inactive; YB-1 expression: inactive; NOMO-1 viab: 112; PD-1 reverse act: inactive

What do the screens show for `CC(C)NC(=O)Nc1ccc2c(c1)CC(=O)N([C@H](C)CO)C[C@H](C)[C@H](CN(C)Cc1ccc(C(=O)Nc3ccccc3N)cc1)O2`?
U2OS ROS induce: inactive; YB-1 expression: inactive; NOMO-1 viab: 126; PD-1 reverse act: inactive

Results for O=C(CSc1nnc(-c2cccc(Cl)c2)n1-c1ccccc1)Nc1ccccc1-c1ccccc1 ?
U2OS ROS induce: inactive; NOMO-1 viab: 142; PD-1 reverse act: inactive

What do the screens show for `C[C@@H]1CN([C@@H](C)CO)C(=O)c2cc(NC(=O)Nc3ccccc3)ccc2O[C@H]1CN(C)Cc1ccc(Cl)c(Cl)c1`?
U2OS ROS induce: inactive; YB-1 expression: inactive; NOMO-1 viab: 124; PD-1 reverse act: inactive

Results for COc1ccc(C(=O)CCC(=O)Nc2ccc(C(=O)O)cc2)cc1OC ?
U2OS ROS induce: inactive; NOMO-1 viab: inactive; PD-1 reverse act: inactive

Results for COC(=O)c1ccc(Cl)c(NC(=O)CN(c2ccc(I)cc2)S(C)(=O)=O)c1 ?
U2OS ROS induce: inactive; NOMO-1 viab: 120.3; PD-1 reverse act: inactive

Results for O=C(NCc1ccccn1)c1ccc(NC(=O)c2ccco2)cc1 ?
U2OS ROS induce: inactive; NOMO-1 viab: inactive; PD-1 reverse act: inactive

What do the screens show for `Cc1cccc(NC(=O)c2ccc(OC(C)C(=O)Nc3ccccc3C(F)(F)F)cc2)c1C` (configuration not stated)?
U2OS ROS induce: inactive; NOMO-1 viab: 113; PD-1 reverse act: inactive
